# Experimental data reported in PubChem BioAssay (NCATS).
# Values without a mark were called inactive. Results filed as inconclusive are left out. Calls of active or inactive are those of the source. Calls follow the shape of the dose curve; as a rule, active = well fitted curve in the direction sought with a large enough effect; inconclusive = small, poorly fitted or top-dose-only effect, or another doubt; inactive = no such curve, though single readings can be large; an effect the other way counts as inactive or inconclusive.
# Molecular target: Phospholipid hydroperoxide glutathione peroxidase GPX4 (Homo sapiens) (UniProt P36969)
# Assay: Primary qHTS Assay for Inhibitors of Recombinant Selenoprotein Glutathione Peroxidase 4 (GPX4) (AID 1845192); also: nearly all actives have a fitted effect of over 65% in size
# Details: recombinant GPX4, GR-coupled NADPH fluorescence, 15 min; series mostly up to 50 µM; activity change, negative = inhibition: at the top concentration
# Summary of the method: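 NADPH consumption followed by fluorescence at 340/450 nm, t=0 and after 15 min at room temperature. Reaction started with cumene hydroperoxide (0.5 mM final) after 30 min compound–GPX4 preincubation; final 200 nM GPX4, 100 nM GR, 1 mM GSH, 0.5 mM NADPH.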
# Chain of Phospholipid hydroperoxide glutathione peroxidase GPX4 (Homo sapiens) (P36969 whole entry, looked up): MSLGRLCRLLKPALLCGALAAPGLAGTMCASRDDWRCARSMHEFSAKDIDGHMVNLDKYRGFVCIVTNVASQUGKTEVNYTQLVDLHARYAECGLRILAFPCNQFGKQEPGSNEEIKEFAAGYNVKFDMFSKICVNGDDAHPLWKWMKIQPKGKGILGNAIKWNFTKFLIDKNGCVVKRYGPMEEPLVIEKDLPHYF
SMILES,"activity change, negative = inhibition [%]",outcome
COc1ccc(C=CC(=O)O)cc1,-8.32,
C=CC1=C(C(=O)O)N2C(=O)[C@@H](NC(=O)/C(=N\OCC(=O)O)c3csc(N)n3)[C@H]2SC1,,inactive
C[C@@H]1C[C@H]2[C@@H]3C[C@H](F)C4=CC(=O)C=C[C@]4(C)[C@@]3(F)[C@@H](O)C[C@]2(C)[C@@]1(O)C(=O)COC(=O)C(C)(C)C,-11,
CC(C)[C@H](N)C(=O)O,-8.59,
Cc1ccc(/C=C2\C(=O)C3(C)CCC2C3(C)C)cc1 (stereo not given),,inactive
OCC=Cc1ccccc1,,inactive
CCCCCCCCC=CCCCCCCCC(=O)NCCOC(=O)CC(C(=O)O)S(=O)(=O)O (stereo not given),-1.07,
Nc1nc(Nc2ccc3c(c2)CC[C@@H](N2CCCC2)CC3)nn1-c1cc2c(nn1)-c1ccccc1CCC2,-13,
CN[C@@H](C)C(=O)N[C@H](C(=O)N1CCC[C@H]1c1nc(C(=O)c2ccc(F)cc2)cs1)C1CCCCC1,,inactive
CC[C@H]1OC(=O)[C@H](C)[C@@H](O[C@H]2C[C@@](C)(OC)[C@@H](O)[C@H](C)O2)[C@H](C)[C@@H](O[C@@H]2O[C@H](C)C[C@H](N(C)C)[C@H]2O)[C@](C)(OC)C[C@@H](C)C(=O)[C@H](C)[C@@H](O)[C@]1(C)O,-11.7,
CN(CCCCCCCCCCN(C)C(=O)Oc1cccc([N+](C)(C)C)c1)C(=O)Oc1cccc([N+](C)(C)C)c1,-12.9,
N[C@@H]1CCCCN(c2c(F)cc3c(=O)c(C(=O)O)cn(C4CC4)c3c2Cl)C1,-0.427,

# Molecular target: Cytochrome P450 3A4 (Homo sapiens) (UniProt P08684)
# Assay: qHTS for inhibitors of CYP3A4 against the NCATS DSHEA and TCM libraries (AID 1919971);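 also: % is scaled to controls: 0 for no effect and ±100 for the full control effect; inhibition lowers luminescence from luciferin made by CYP3A4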
# Details: recombinant CYP3A4 enzyme activity, luminescence qHTS; series mostly up to 34.1 µM; activity change, negative = inhibition: at the top concentration
# Summary of the method: (§1)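 Substances were tested against enzyme with a pro-luciferin substrate; minus-enzyme wells served as background. After NADPH-initiated oxidation (30-45 min, RT), light was generated with P450-Glo reagent.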
# Chain of Cytochrome P450 3A4 (Homo sapiens) (P08684 whole entry, looked up): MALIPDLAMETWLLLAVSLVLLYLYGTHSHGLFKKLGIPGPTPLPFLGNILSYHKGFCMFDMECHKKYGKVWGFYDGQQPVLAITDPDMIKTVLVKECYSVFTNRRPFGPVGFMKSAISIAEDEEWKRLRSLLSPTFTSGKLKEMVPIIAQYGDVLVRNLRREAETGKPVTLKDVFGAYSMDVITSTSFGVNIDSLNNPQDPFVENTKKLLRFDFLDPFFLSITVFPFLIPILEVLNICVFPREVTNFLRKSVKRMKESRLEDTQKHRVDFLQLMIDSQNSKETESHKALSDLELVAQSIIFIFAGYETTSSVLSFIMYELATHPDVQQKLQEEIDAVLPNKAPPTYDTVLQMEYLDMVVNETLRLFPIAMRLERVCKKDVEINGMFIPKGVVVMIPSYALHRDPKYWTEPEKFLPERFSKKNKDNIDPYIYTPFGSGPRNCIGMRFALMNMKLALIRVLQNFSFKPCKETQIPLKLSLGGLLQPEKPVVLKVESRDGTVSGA
row,SMILES,"activity change, negative = inhibition [%]"
1,C=C(C)[C@H]1CC=C(C)CC1,7.77
2,OCC=Cc1ccccc1,2.78
3,CCC(/C=C/[C@@H](C)[C@H]1CCC2C3CC=C4C[C@@H](O)CC[C@]4(C)C3CC[C@@]21C)C(C)C (stereo not given in full),22.4

# Molecular target: Cytochrome P450 2D6 (Homo sapiens) (UniProt P10635)
# Assay: qHTS for inhibitors of CYP2D6 against the NCATS DSHEA and TCM libraries (AID 1919972); also: % is scaled to controls: 0 for no effect and ±100 for the full control effect
# Details: CYP2D6 enzymatic inhibition, luminescence qHTS; series mostly up to 34.1 µM; activity change, negative = inhibition: at the top concentration
# Summary of the method: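 qHTS, concentration–response format with most substances from 19.5 nM. CYP2D6 + pro-luciferin substrate, 15 min with compound, then 1x NADPH regen, 30–45 min RT dark. Glo detection 30 min, luminescence. Quinidine control.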
# Chain of Cytochrome P450 2D6 (Homo sapiens) (P10635 whole entry, looked up): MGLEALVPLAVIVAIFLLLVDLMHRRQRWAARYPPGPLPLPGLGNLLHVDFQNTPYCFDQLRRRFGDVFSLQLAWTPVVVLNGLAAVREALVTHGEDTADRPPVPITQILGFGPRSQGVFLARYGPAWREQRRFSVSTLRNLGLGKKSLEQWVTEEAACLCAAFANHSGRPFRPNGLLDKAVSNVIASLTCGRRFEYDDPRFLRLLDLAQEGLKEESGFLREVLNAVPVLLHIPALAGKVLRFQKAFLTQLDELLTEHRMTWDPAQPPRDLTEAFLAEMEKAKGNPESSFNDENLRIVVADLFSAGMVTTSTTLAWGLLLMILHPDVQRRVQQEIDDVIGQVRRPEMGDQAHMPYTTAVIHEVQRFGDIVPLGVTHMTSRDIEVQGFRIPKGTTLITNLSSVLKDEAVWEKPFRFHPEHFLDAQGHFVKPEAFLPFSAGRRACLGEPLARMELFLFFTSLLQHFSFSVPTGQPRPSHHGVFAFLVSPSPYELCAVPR
row,SMILES,"activity change, negative = inhibition [%]"
1,C=C(C)[C@H]1CC=C(C)CC1,4.27
2,OCC=Cc1ccccc1,-2.03
3,CCC(/C=C/[C@@H](C)[C@H]1CCC2C3CC=C4C[C@@H](O)CC[C@]4(C)C3CC[C@@]21C)C(C)C (stereo not given in full),-1.23

# Molecular target: Cytochrome P450 2C9 (Homo sapiens) (UniProt P11712)
# Assay: qHTS for inhibitors of CYP2C9 against the NCATS DSHEA and TCM libraries (AID 1919973);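 also: luminogenic pro-luciferin CYP2C9 substrate turned into luciferin with NADPH regeneration; % is scaled to controls: 0 for no effect and ±100 for the full control effect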
# Details: recombinant CYP2C9 enzyme activity, luminescence; series mostly up to 34.1 µM; activity change, negative = inhibition: at the top concentration
# Summary of the method: as §1
# Chain of Cytochrome P450 2C9 (Homo sapiens) (P11712 whole entry, looked up): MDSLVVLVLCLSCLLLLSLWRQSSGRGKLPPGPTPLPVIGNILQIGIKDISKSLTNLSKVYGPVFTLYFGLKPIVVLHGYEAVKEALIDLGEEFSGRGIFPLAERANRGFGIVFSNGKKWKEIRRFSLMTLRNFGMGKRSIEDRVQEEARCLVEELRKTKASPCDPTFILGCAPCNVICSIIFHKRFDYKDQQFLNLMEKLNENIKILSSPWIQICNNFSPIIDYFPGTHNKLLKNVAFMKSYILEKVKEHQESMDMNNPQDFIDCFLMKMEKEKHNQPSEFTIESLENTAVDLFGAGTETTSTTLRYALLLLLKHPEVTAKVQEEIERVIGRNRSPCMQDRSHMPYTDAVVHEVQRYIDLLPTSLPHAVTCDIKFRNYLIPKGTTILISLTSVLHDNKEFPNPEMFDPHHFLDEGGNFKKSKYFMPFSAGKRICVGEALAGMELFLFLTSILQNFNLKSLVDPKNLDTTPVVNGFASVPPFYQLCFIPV
row,SMILES,"activity change, negative = inhibition [%]"
1,C=C(C)[C@H]1CC=C(C)CC1,10.6
2,OCC=Cc1ccccc1,7.32
3,CCC(/C=C/[C@@H](C)[C@H]1CCC2C3CC=C4C[C@@H](O)CC[C@]4(C)C3CC[C@@]21C)C(C)C (stereo not given in full),-6.3

# Molecular target: Cytochrome P450 2C19 (Homo sapiens) (UniProt P33261)
# Assay: qHTS for inhibitors of CYP2C19 against the NCATS DSHEA and TCM libraries (AID 1919974);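 also: luminescence from luciferin released by CYP2C19 oxidation of a pro-luciferin substrate; % is scaled to controls: 0 for no effect and ±100 for the full control effect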
# Details: CYP2C19 enzyme inhibition, luminescence qHTS; series mostly up to 34.1 µM; activity change, negative = inhibition: at the top concentration
# Summary of the method: as §1
# Chain of Cytochrome P450 2C19 (Homo sapiens) (P33261 whole entry, looked up): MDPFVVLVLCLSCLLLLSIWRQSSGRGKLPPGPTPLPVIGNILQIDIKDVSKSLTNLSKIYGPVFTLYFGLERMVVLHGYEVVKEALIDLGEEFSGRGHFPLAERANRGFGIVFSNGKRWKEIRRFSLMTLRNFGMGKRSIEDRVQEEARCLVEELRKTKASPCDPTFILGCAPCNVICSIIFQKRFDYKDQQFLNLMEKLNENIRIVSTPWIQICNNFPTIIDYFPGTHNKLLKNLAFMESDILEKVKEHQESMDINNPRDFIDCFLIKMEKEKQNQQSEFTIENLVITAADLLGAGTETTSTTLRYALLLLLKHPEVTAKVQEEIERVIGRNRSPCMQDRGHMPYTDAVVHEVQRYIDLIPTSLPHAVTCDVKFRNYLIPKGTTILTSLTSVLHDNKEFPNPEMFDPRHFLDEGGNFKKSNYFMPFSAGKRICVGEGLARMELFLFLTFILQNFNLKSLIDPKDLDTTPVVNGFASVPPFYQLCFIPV
row,SMILES,"activity change, negative = inhibition [%]"
1,C=C(C)[C@H]1CC=C(C)CC1,19.1
2,OCC=Cc1ccccc1,0.222
3,CCC(/C=C/[C@@H](C)[C@H]1CCC2C3CC=C4C[C@@H](O)CC[C@]4(C)C3CC[C@@]21C)C(C)C (stereo not given in full),4.43

# Tested on: not listed separately
# Assay: KB-3-1 P-gp reporter qHTS against the NCATS DSHEA and TCM libraries (AID 1919975); also: 0% is about no effect
# Details: KB-3-1 parental cells, CellTiter-Glo luminescence viability, 72 h; series mostly up to 26.1 µM; activity change, negative = inhibition: at the top concentration
# Summary of the method: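 CellTiter-Glo luminescence viability readout; KB-3-1 parental cells, 500/well, attached ~4 h, then compound for ~72 h, 37C, 5% CO2. Bortezomib intraplate control.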
row,SMILES,"activity change, negative = inhibition [%]"
1,C=C(C)[C@H]1CC=C(C)CC1,-5.96
2,OCC=Cc1ccccc1,1.29
3,CCC(/C=C/[C@@H](C)[C@H]1CCC2C3CC=C4C[C@@H](O)CC[C@]4(C)C3CC[C@@]21C)C(C)C (stereo not given in full),-9.8

# Molecular target: Cytochrome P450 1A2 (Homo sapiens) (UniProt P05177)
# Assay: qHTS for inhibitors of CYPIA2 against the NCATS DSHEA and TCM libraries (AID 1919976); also: % is scaled to controls: 0 for no effect and ±100 for the full control effect
# Details: recombinant CYP1A2 enzyme activity, luminescence; series mostly up to 37 µM; activity change, negative = inhibition: at the top concentration
# Summary of the method: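 Luminescence read-out: pro-luciferin converted to D-luciferin by CYP1A2, detected with P450-Glo reagent after 30 min RT. Enzyme plus substrate got compounds for 15 min RT; NADPH regeneration solution (final 1x) started a 30-45 min reaction, light-protected.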
# Chain of Cytochrome P450 1A2 (Homo sapiens) (P05177 whole entry, looked up): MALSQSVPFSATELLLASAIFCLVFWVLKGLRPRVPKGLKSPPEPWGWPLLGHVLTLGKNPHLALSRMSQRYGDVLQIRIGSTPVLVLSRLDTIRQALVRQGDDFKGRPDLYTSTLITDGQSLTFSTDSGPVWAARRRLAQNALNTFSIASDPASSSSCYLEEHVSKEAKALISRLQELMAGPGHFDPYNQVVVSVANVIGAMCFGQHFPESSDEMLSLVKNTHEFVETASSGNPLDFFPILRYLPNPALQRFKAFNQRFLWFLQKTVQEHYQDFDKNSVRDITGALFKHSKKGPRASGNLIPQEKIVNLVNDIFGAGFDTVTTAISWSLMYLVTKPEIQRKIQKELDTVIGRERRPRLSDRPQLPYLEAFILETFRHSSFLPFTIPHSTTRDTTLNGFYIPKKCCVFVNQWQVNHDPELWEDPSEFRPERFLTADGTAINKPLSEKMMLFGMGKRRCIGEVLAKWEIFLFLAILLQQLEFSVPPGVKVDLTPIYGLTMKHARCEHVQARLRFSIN
row,SMILES,"activity change, negative = inhibition [%]"
1,C=C(C)[C@H]1CC=C(C)CC1,17
2,OCC=Cc1ccccc1,-21.8
3,CCC(/C=C/[C@@H](C)[C@H]1CCC2C3CC=C4C[C@@H](O)CC[C@]4(C)C3CC[C@@]21C)C(C)C (stereo not given in full),17.7

# Tested on: not listed separately
# Assay: qHTS Counterscreen for compound interference against the NCATS DSHEA and TCM libraries (AID 1919978);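 also: compounds preincubated with 1 µM D-luciferin or buffer before detection reagent; % of control where 0% means no effect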
# Details: firefly luciferase detection reagent interference, luminescence
# Summary of the method: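 Luminescence counterscreen for detection-kit interference: compounds at 19.5 nM–39.8 uM final, 15 min RT with 1 uM D-luciferin or buffer only; detection reagent added, 30 min RT, then read.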
row,SMILES,max response [%]
1,C=C(C)[C@H]1CC=C(C)CC1,-0.263
2,OCC=Cc1ccccc1,2.25
3,CCC(/C=C/[C@@H](C)[C@H]1CCC2C3CC=C4C[C@@H](O)CC[C@]4(C)C3CC[C@@]21C)C(C)C (stereo not given in full),3.05

# Tested on: not listed separately
# Assay: Dual reporter qHTS for agonist of Pregnane X Receptor (hPXR) against the NCATS DSHEA and TCM libraries: Fluorescence readout (AID 1920058); also: 0% is about no effect
# Details: PXR dual reporter cells; series mostly up to 40 µM; activation: at the top concentration
# Summary of the method: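 Fluorescence read-out for cell viability: CellTiter-Fluor, 1 h at 37 °C, Ex/Em 405/540 nm. This followed ~24 h treatment of hPXR-Luc HepG2 cells with substances in agonist mode.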
row,SMILES,activation [%]
1,C=C(C)[C@H]1CC=C(C)CC1,-6.9
2,OCC=Cc1ccccc1,-1.85
3,CCC(/C=C/[C@@H](C)[C@H]1CCC2C3CC=C4C[C@@H](O)CC[C@]4(C)C3CC[C@@]21C)C(C)C (stereo not given in full),-6.06

# Molecular target: Nuclear receptor subfamily 1 group I member 2 (Homo sapiens) (UniProt O75469)
# Assay: Dual reporter qHTS for agonist of Pregnane X Receptor (hPXR) against the NCATS DSHEA and TCM libraries: Luminescence readout (AID 1920059); also: 0% is about no effect
# Details: hPXR dual reporter cells, luciferase luminescence agonist; series mostly up to 40 µM; activation: at the top concentration
# Summary of the method: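 Luminescent PXR reporter read (ONE-Glo) after a CellTiter-Fluor viability read, following 24 h, 37C treatment of HepG2 cells stably carrying hPXR-Luc.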
# Chain of Nuclear receptor subfamily 1 group I member 2 (Homo sapiens) (O75469 whole entry, looked up): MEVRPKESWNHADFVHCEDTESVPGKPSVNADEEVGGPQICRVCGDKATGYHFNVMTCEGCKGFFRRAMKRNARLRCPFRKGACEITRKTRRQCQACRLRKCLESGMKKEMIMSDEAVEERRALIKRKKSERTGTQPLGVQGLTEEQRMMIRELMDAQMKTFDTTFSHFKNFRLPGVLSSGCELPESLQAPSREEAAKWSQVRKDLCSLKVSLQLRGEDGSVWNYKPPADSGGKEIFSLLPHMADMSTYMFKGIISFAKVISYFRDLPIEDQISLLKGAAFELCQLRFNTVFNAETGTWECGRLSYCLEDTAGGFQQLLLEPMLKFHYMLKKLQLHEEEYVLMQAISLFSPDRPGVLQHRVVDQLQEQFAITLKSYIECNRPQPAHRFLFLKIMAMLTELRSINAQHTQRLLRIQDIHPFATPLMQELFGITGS
row,SMILES,activation [%]
1,C=C(C)[C@H]1CC=C(C)CC1,-7.13
2,OCC=Cc1ccccc1,-8.77
3,CCC(/C=C/[C@@H](C)[C@H]1CCC2C3CC=C4C[C@@H](O)CC[C@]4(C)C3CC[C@@]21C)C(C)C (stereo not given in full),-3.48

# Molecular target: Nuclear receptor subfamily 1 group I member 2 (Homo sapiens) (UniProt O75469)
# Assay: Dual reporter qHTS for antagonist of Pregnane X Receptor (hPXR) against the NCATS DSHEA and TCM libraries: Luminescence Readout (AID 1920060); also: 0% is about no effect
# Details: hPXR dual reporter cells, luciferase luminescence, antagonist mode; series mostly up to 40 µM; activity change, negative = inhibition: at the top concentration
# Summary of the method: (§2)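 Rifampicin-stimulated (2 uM final) hPXR-luciferase HepG2 cells were treated for 24 h with DSNP/TCM substances. Viability came from CellTiter-Fluor fluorescence, reporter activity from ONE-Glo luminescence.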
row,SMILES,"activity change, negative = inhibition [%]"
1,C=C(C)[C@H]1CC=C(C)CC1,-10.3
2,OCC=Cc1ccccc1,-20.1
3,CCC(/C=C/[C@@H](C)[C@H]1CCC2C3CC=C4C[C@@H](O)CC[C@]4(C)C3CC[C@@]21C)C(C)C (stereo not given in full),-11.1

# Tested on: not listed separately
# Assay: Dual reporter qHTS for antagonist of Pregnane X Receptor (hPXR) against the NCATS DSHEA and TCM libraries: Fluorescence Readout (AID 1920061); also: 0% is about no effect
# Details: PXR dual reporter cells, antagonist mode; series mostly up to 40 µM; activity change, negative = inhibition: at the top concentration
# Summary of the method: as §2
row,SMILES,"activity change, negative = inhibition [%]"
1,C=C(C)[C@H]1CC=C(C)CC1,13.7
2,OCC=Cc1ccccc1,9.52
3,CCC(/C=C/[C@@H](C)[C@H]1CCC2C3CC=C4C[C@@H](O)CC[C@]4(C)C3CC[C@@]21C)C(C)C (stereo not given in full),5.07
